# Compound activity: PubChem BioAssay, Broad Institute
# This is a sample that favours compounds with a hit; in the whole collection about 6.7% have one here.
# T cruzi growth-1 = blocks T. cruzi growth in NIH3T3 culture | T. cruzi beta-gal in NIH3T3, GalScreen luminescence, 90 h | inhibition, % at 8.34 µM | AID 624255 | 5.9% of 77,000 active;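 active = mean inhibition above about 93%, with at least 55% of replicates each passing it, limit read from the data, passing the limit was not always enough; inconclusive = only one of those two conditions holds; inactive = neither condition holds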
# C diff HTS = C. difficile growth inhibition; Clostridium difficile clinical isolate growth, OD600, 24 h; hits give low values; growth activity, negative = inhibition, % at 16 µg/mL (by protocol); 0.25% of 86,000 active; AID 1259249;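 active = mean growth activity at or below -80% and every replicate also at or below -80%; inconclusive = mean at or below -80% but some replicate above -80%; inactive = mean growth activity above -80%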;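 also: 0% = DMSO wells and -100% = levofloxacin 16 µg/mL wells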
# Pf Dd2 growth = inhibitors of Plasmodium falciparum Dd2 growth. P. falciparum Dd2 growth, SYBR Green, 72 h; hits give low values. activity change, % at 10 µM. 2.3% of 94,000 active. AID 1159554; in the data active = activity change below about -80%; inconclusive = no clear call, values can overlap the other calls
# T cruzi growth-2 = inhibitors of T. cruzi proliferation | 72% of 5,600 active | T. cruzi beta-gal in NIH3T3, GalScreen luminescence, 90 h | inhibition, % at 8.35 µM | shares compounds with T cruzi growth-1;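 active = mean replicate inhibition above about 95% and at least 55% of replicates individually reaching it, limit read from the data; inconclusive = only one of the two criteria is met; inactive = neither criterion is met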
# T cruzi growth-3 = Trypanosoma cruzi proliferation inhibition; inhibition, % at 2.09 µM; shares compounds with T cruzi growth-1; T. cruzi beta-gal in NIH3T3, GalScreen luminescence, 90 h; AID 651740; 21% of 5,600 active;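 active = mean inhibition above about 95%, with at least 55% of replicates also reaching it, limit read from the data; inconclusive = meets just one of the two conditions; inactive = meets neither condition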;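 also: plate controls were neutral control median for no effect and positive control median for full effect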
# 3T3 cytotox = cytotoxicity in mouse NIH/3T3 fibroblasts; cytotoxicity (signal decrease), % at 8.35 µM; shares compounds with T cruzi growth-1; NIH/3T3 viability, CellTiter-Glo ATP luminescence, 90 h; 14% of 5,600 active;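 active = mean signal decrease across replicates above about 35% based on untreated-well scatter, with enough replicates individually passing, limit read from the data; inconclusive = no rule stated though some were filed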;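 also: 0% = median of neutral control wells and 100% = median of positive control wells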
# NIH3T3 tox 2 = NIH/3T3 (mouse) viability loss; shares compounds with T cruzi growth-1; NIH/3T3 viability, CellTiter-Glo ATP luminescence, 90 h; inhibition, % at 24.9 µM; 56% of 5,600 active; AID 651744;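 active = mean loss of cell viability signal at or above a set limit, and enough replicates individually reaching it; inconclusive = meets only the mean limit or only the replicate share; inactive = meets neither condition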;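 also: 0% = median of neutral control wells and 100% = median of positive control wells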
# Numbers without * were called inactive; u = inconclusive; x = not tested or not shown.
SMILES,T cruzi growth-1,C diff HTS,Pf Dd2 growth,T cruzi growth-2,T cruzi growth-3,3T3 cytotox,NIH3T3 tox 2
C[C@H]1CN([C@@H](C)CO)C(=O)Cc2cc(NS(=O)(=O)c3cn(C)cn3)ccc2O[C@H]1CN(C)C(=O)Nc1cccc2ccccc12,77.7,-4.8,15.3,x,x,x,x
C[C@H](CO)N1C[C@H](C)[C@@H](CN(C)Cc2ccncc2)Oc2ccc(NC(=O)C3CCCCC3)cc2C1=O,47.9,-1.5,12.7,x,x,x,x
C[C@H](CO)N1C[C@H](C)[C@@H](CN(C)C(=O)C2CCCCC2)Oc2ncc(C#Cc3cccc(F)c3)cc2C1=O,117.3*,x,-71.5,103.9*,63.8,9.5,76.9*
O=C(CN1CCOCC1)N1CCCCN2[C@H](CO)[C@H](c3ccc(C#Cc4ccccc4)cc3)[C@@H]2C1,103.2*,-17.0,14.5,105.6*,30.0,41.2*,66.7*
COCC(=O)Nc1ccc2c(c1)C(=O)N(C)C[C@@H](OC)[C@@H](C)CN(Cc1ccncc1)[C@@H](C)CO2,97.8*,x,0.4,60.9,-26.1,5.5,11.4
N#Cc1cccc(-c2ccc([C@@H]3[C@@H](CO)N4CCCCN(C(=O)Nc5ccccc5)C[C@@H]34)cc2)c1,108.3*,16.0,-0.2,106.8*,70.0,41.8*,92.6*
C[C@H](CO)N1C[C@H](C)[C@@H](CN(C)C(=O)Cc2ccncc2)Oc2cc(C#CC3CCCCC3)ccc2S1(=O)=O,86.5,x,-39.3,x,x,x,x
C[C@H]1CN([C@@H](C)CO)S(=O)(=O)c2ccc(C#Cc3ccc(F)cc3)cc2O[C@H]1CN(C)C(=O)c1ccccn1,u,5.3,-72.2,107.7*,33.1,33.8,13.3
COCC(=O)N1CC2(CCN(Cc3cncnc3)CC2)c2c(n(C)c3cc(OC)ccc23)[C@@H]1CO,x,x,-56.2,x,x,x,x
C[C@@H]1CN([C@H](C)CO)C(=O)c2cc(NS(=O)(=O)c3ccccc3)ccc2O[C@@H](C)CCCCO[C@@H]1CN(C)S(=O)(=O)c1ccc(Cl)cc1,u,1.2,-74.4,x,x,x,x
COc1cccc(NC(=O)N(C)C[C@H]2Oc3ncc(C#Cc4ccncc4)cc3C(=O)N([C@@H](C)CO)C[C@@H]2C)c1,x,-5.5,25.9,x,x,x,x
Cc1cccc(-c2ccc([C@@H]3[C@H]4CN(S(=O)(=O)c5cccs5)CCCCN4[C@H]3CO)cc2)c1,97.6*,0.7,9.9,107.4*,74.8,24.8,59.8*
O=C(C[C@H]1C=C[C@H](NC(=O)CC2CC2)[C@H](CO)O1)NCc1ccccc1,x,-1.3,22.8,x,x,x,x
Cc1cccc(-c2ccc([C@@H]3[C@@H](CO)N4CCCCN(S(=O)(=O)c5cccc(C)c5)C[C@@H]34)cc2)c1,88.5,-8.8,-40.7,x,x,x,x
C[C@@H](O)C#Cc1ccc([C@H]2[C@H](CO)N3CCCCN(S(=O)(=O)c4ccccc4)C[C@@H]23)cc1,104.9*,-5.7,-19.2,71.2,-2.6,2.4,5.0
C[C@H](CO)N1C[C@H](C)[C@@H](CN(C)Cc2ccc(Cl)c(Cl)c2)Oc2ccc(NC(=O)Cc3cn(C)c4ccccc34)cc2C1=O,80.0,29.0,-2.6,x,x,x,x
C[C@H](CO)N1C[C@H](C)[C@@H](CN(C)S(C)(=O)=O)Oc2ccc(NC(=O)Nc3cccc4ccccc34)cc2C1=O,x,-3.1,-37.2,x,x,x,x
COc1ccc(CN(C)C[C@@H]2Oc3ccc(NS(=O)(=O)c4ccc(C)cc4)cc3CC(=O)N([C@@H](C)CO)C[C@H]2C)cc1,x,-5.4,-6.9,x,x,x,x
C[C@H]1CCCCO[C@H](CN(C)C(=O)Nc2cccc3ccccc23)[C@@H](C)CN([C@@H](C)CO)C(=O)c2cc(NC(=O)NC3CCCCC3)ccc2O1,99.3*,-6.0,-17.9,107.7*,112.0*,-37.5,6.4
C[C@@H]1CCCCO[C@H](CN(C)C(=O)Nc2ccc(C(F)(F)F)cc2)[C@H](C)CN([C@H](C)CO)C(=O)c2cc(NC(=O)c3ccccc3)ccc2O1,102.0*,12.8,-52.9,110.3*,106.2*,-3.1,-11.3
COc1ccc(CN2C[C@@H](C)[C@@H](OC)CN(C)C(=O)c3cc(NC(=O)c4nc5ccccc5s4)ccc3OC[C@H]2C)cc1,x,x,-79.1,x,x,x,x
C[C@@H]1CN([C@@H](C)CO)S(=O)(=O)c2ccc(C#CCN(C)C)cc2O[C@@H]1CN(C)Cc1cccnc1,u,2.8,5.1,99.4*,62.0,27.8,47.9*
Cc1noc(C)c1NC(=O)Nc1ccc2c(c1)C(=O)N([C@H](C)CO)C[C@@H](C)[C@@H](CN(C)S(=O)(=O)c1ccccc1)OCCCC[C@H](C)O2,-67.3,-4.8,-49.6,x,x,x,x
C[C@@H]1CN([C@H](C)CO)C(=O)Cc2cc(NS(=O)(=O)c3cccs3)ccc2O[C@@H]1CN(C)S(=O)(=O)c1ccc(Cl)cc1,65.7,3.8,-32.3,x,x,x,x
COCC(=O)Nc1ccc2c(c1)C(=O)N(C)[C@@H]1CC[C@@H](CC(=O)NCC3CCCCC3)O[C@H]1CO2,-16.3,2.2,2.1,x,x,x,x
SMILES,T cruzi growth-1,C diff HTS,Pf Dd2 growth,T cruzi growth-2,T cruzi growth-3,3T3 cytotox,NIH3T3 tox 2
C[C@@H]1CN([C@H](C)CO)S(=O)(=O)c2ccc(-c3cncnc3)cc2O[C@H]1CN(C)Cc1cncnc1,29.0,-2.5,35.5,x,x,x,x
C[C@H]1CN([C@@H](C)CO)C(=O)c2cc(C#Cc3cccc(F)c3)cnc2O[C@H]1CN(C)C(=O)C1CCC1,-226.6,4.0,-47.8,x,x,x,x
Cc1ccccc1S(=O)(=O)N1CC[C@@H]2[C@@H](CO)N(C)c3ccc(Br)cc3[C@@H]21,u,2.7,-17.0,99.9*,34.8,-1.9,106.0*
C[C@H]1CN([C@@H](C)CO)C(=O)Cc2cc(NS(=O)(=O)c3cn(C)cn3)ccc2O[C@@H]1CN(C)C(=O)Nc1ccccc1,-12.9,2.5,21.1,x,x,x,x
COc1ccc2c3c([nH]c2c1)[C@@H](CO)N(C(=O)CC1CC1)CC31CCN(Cc2cncnc2)CC1,x,x,48.0,x,x,x,x
CN(C)Cc1cn(CC[C@H]2CC[C@H](NS(=O)(=O)c3ccc(-c4ccccc4)cc3)[C@H](CO)O2)nn1,-405.2,x,9.8,x,x,x,x
O=C(NC1CCCC1)N1CCCCN2[C@H](C1)[C@H](c1ccc(/C=C/c3ccccc3)cc1)[C@@H]2CO,104.1*,12.6,0.2,103.6*,78.0,3.3,104.8*
N#C[C@H]1[C@@H](c2ccc(C#Cc3ccc(F)cc3)cc2)[C@H](CO)N1C(=O)C1CC1,93.4,-15.3,-40.9,x,x,x,x
COc1ccc(NC(=O)N(C)C[C@@H]2Oc3ccc(NC(=O)c4ccncc4)cc3C(=O)N([C@H](C)CO)C[C@H]2C)cc1,15.0,-0.7,-5.8,x,x,x,x
OC[C@@H]1[C@H](c2ccc(C#Cc3ccccc3F)cc2)[C@@H]2CN(CC3CCOCC3)CCCCN12,105.3*,7.1,3.6,114.0*,59.2,u,105.1*
